# PubChem BioAssay AID1117283 (Broad Institute, 2014)
# Measured potencies and affinities stand elsewhere. Activity calls are given as the source filed them.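 Rule for the calls: active = fluorescent signal decreased by at least 40%; inconclusive = no clear call, values can overlap the other calls; inactive = the rest, including activity opposite to the expected direction.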
# Assay: inhibition of fibronectin matrix deposition – AH1F cells, Alexa488-fibronectin fluorescence, cherry-pick, set 2, dose response (AID 1117283);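 note: AH1F fibroblasts given Alexa488-labelled fibronectin at 24 nM final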
# Details: AH1F fibroblasts, overnight; series mostly up to 35 µM
row,SMILES,outcome
1,Cc1cc(C)n2ncc(C(=O)NCc3ccc(Cl)cc3)c2n1,inactive
2,CC(=O)Nc1cccc(-c2ccnc3c2CC(C)(C(=O)Nc2cccc(C(F)(F)F)c2)O3)c1 (stereo not drawn),inactive
3,CO[C@H]1CN(C)C(=O)c2ccc(NC(=O)Nc3cc(Cl)cc(Cl)c3)cc2OC[C@H](C)NC[C@@H]1C,inactive
4,O=S(=O)(c1ccccc1F)N1CC[C@@H]2[C@@H](CO)Nc3ccc(-c4cccc(F)c4)cc3[C@@H]21,inactive
5,CC1OC(CC(=O)O)CC2=C1C(=O)c1c(O)cccc1C2=O (stereo not drawn),inactive
6,C[C@@H]1CN([C@H](C)CO)C(=O)c2cc(NC(=O)C3CCCCC3)ccc2O[C@@H]1CN(C)Cc1ccc(-c2ccccc2)cc1,inactive
7,COc1ccccc1CNc1nc(NCc2cnc(C)cn2)c2sccc2n1,inactive
8,CO[C@@H]1CN(C)C(=O)c2cc(NC(=O)Nc3ccc(Cl)c(Cl)c3)ccc2OC[C@H](C)NC[C@H]1C,inactive
9,C[C@H]1CN([C@@H](C)CO)C(=O)c2cc(NC(=O)C3CCCCC3)ccc2O[C@@H]1CN(C)Cc1ccc(-c2ccccc2)cc1,inactive
10,O=S(=O)(c1cccc(F)c1)N1CC[C@@H]2[C@H](CO)Nc3ccc(-c4cccc(F)c4)cc3[C@@H]21,inactive
11,O=C(CN1CCCC1)Nc1ccc(Oc2ccc(NC(=O)CN3CCCC3)cc2)cc1,inactive
12,COCC(=O)Nc1ccc2c(c1)C(=O)N(C)[C@@H]1CC[C@@H](CC(=O)NCc3ccccc3Cl)O[C@H]1CO2,inactive
13,C=CCC[C@H](Cc1ccc(F)cc1)C(=O)OC[C@H](Cc1c[nH]c2ccccc12)NC(=O)[C@@H](CC=C)CC(=O)N[C@@H](CO)Cc1ccccc1,inactive
